# Active and inactive are the calls of the source.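 Rule for the calls, unless noted: active = inhibition above 20% together with a positive visual image hit; inconclusive = visual image hit but inhibition not above 20%; inactive = no visual image hit.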
# Experiments:
# [1] = inhibitors of TNFa-induced NFkB p65 translocation, primary screen, imaging, HUVEC, MLSMR starter and 10KST1 sets (AID 438); settings: HUVEC TNFa-induced p65 nuclear translocation; cell count: measured here: nuclei count (cytotoxicity indicator), at 2.08 µM; inhibition: at 2 µM, stronger effect = higher value, 0% TNFa-plus-vehicle, 100% no-TNFa wells;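 note: compound added about 3h40 before a 20 min TNFalpha stimulation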;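 for inhibition: signal is the nuclear over cytoplasmic p65 intensity ratio per well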
# [2] = reduction of polyQ htt aggregates in cells – imaging, exon1htt(103Q)mCFP cells, high-content imaging, primary screen (AID 483;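 active = visual image review flags a hit and inhibition of aggregation exceeds 20%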;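 note: compound exposure lasted 3 days before fixation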;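 for nuclei count: percent of the per-plate median nuclei count of sample wells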); settings: exon1htt(103Q)mCFP cell line, aggregate imaging, at 2 µM; inhibition of aggregation: stronger effect = higher value; nuclei count: measured here: cell count, toxicity
# [3] = endothelial E-selectin expression blockers – imaging, HUVEC, immunofluorescence, MLSMR starter and 10KST1 sets, primary screen (AID 487;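 active = visually confirmed hit in the image check and inhibition above 20%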;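 for inhibition: signal is fraction of cell area covered by stained E-selectin grains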;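 for nuclei count: 100% = median nuclei count of all wells on the same plate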); settings: HUVEC TNFalpha-induced E-selectin immunofluorescence imaging, at 2 µM; inhibition: stronger effect = higher value; nuclei count: measured here: cell number, toxicity
# [4] = target: Voltage-gated potassium channel subunit beta-2 (Rattus norvegicus) (UniProt P62483); assay: inhibitors of rat Kvbeta2 reductase activity – biochemical, NADPH fluorescence, primary screen (AID 622;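 active = fluorescence slope higher than the sample average by over 3 SD, cut at about -0.22 in these data, passing the limit was not always enough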;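 note: slope of raw intensity against log time taken from 70 to 1610 s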); settings: recombinant KvBeta, 4-cyanobenzaldehyde reduction, at 10 µM, stronger effect = higher value
# [5] = target: Voltage-gated potassium channel subunit beta-2 (Rattus norvegicus) (UniProt P62483); assay: enhancers of rat Kvbeta2 NADPH turnover – biochemical, NADPH fluorescence, primary screen (AID 623;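 active = NADPH fluorescence slope more negative than the mean of all samples by about 3 SD, 99.7% confidence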;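 note: fluorescence intensity change per second fitted from 20 to 320 s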); settings: Recombinant KvBeta, NADPH fluorescence decrease slope, 10 min; at 10 µM; stronger effect = lower value
# [6] = target: Alpha-2C adrenergic receptor (Homo sapiens) (UniProt P18825); assay: compounds altering alpha2C-coupled GIRK flux – cell-based, HEK293 alpha2C/GIRK1/2, thallium flux, primary screen (AID 624;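 active = fluorescence slope after compound addition differing from the mean of all screened samples at 99.7% confidence, in either direction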;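 note: slope of fluorescence ratio to pre-addition baseline per second over 15 to 24 s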); settings: thallium flux BTC fluorescence, at 10 µM, actives lie on both sides
# [7] = blockers of RIG-like receptor reporter activation – cell-based, Sendai virus stimulus, luciferase, 10K MLSCN set, TLR/RLR signaling modifier project, primary screen (AID 602276;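 active = inhibition at or above 50% at 10 µM; inactive = inhibition below 50%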;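 note: firefly luciferase from ISG56 promoter only with Renilla not read in this screen; 0% = Sendai virus plus DMSO and 100% = medium plus DMSO without virus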); settings: HEK293 RL24 IRF3 luciferase reporter, at 10 µM, stronger effect = higher value
# [8] = TLR3 IRF3 reporter activation blockers – cell-based, poly I:C stimulus, luciferase, 10K MLSCN set, primary screen (AID 602277;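 active = inhibition of the reporter signal at or above 50%; inactive = inhibition below 50%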); settings: HEK293-TLR3 RL24 IRF3 luciferase reporter, at 10 µM, stronger effect = higher value
# Sequence of Alpha-2C adrenergic receptor (Homo sapiens) (P18825 whole entry, looked up): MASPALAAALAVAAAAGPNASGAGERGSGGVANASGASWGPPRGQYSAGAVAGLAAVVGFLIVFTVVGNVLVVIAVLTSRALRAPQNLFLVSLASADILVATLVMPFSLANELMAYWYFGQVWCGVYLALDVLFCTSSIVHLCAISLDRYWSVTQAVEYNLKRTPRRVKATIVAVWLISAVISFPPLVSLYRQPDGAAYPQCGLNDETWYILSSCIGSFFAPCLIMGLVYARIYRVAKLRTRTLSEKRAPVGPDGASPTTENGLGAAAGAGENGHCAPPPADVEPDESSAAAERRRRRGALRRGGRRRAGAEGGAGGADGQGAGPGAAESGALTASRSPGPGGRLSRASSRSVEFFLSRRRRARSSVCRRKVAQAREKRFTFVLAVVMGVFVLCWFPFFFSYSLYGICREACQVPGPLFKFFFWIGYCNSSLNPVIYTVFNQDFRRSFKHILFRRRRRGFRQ
# Sequence of Voltage-gated potassium channel subunit beta-2 (Rattus norvegicus) (P62483 whole entry, looked up): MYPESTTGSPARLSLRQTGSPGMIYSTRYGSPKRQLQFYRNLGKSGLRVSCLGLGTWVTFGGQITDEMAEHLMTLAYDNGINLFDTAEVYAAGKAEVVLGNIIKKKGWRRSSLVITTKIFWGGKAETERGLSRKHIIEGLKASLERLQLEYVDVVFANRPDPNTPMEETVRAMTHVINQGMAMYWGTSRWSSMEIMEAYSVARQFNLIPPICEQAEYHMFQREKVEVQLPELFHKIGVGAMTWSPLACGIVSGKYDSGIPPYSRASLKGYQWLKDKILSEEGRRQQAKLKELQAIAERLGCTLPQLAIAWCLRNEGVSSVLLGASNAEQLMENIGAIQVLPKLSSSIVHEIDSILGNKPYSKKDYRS
SMILES,cell count [1],inhibition [1],inhibition of aggregation [2],nuclei count [2] [%],inhibition [3],nuclei count [3] [%],fluorescence slope [4],NADPH fluorescence slope [5],slope [6],inhibition [7],inhibition [8]
C#CC1(O)CC(C)N(C)C(C)C1 (stereo not drawn),266,-0.3% (inactive),41.8% (active),71.2,-76% (inactive),186,-0.606 (inactive),3.5e-06 (inactive),0.00632 (inactive),11% (inactive),17.2% (inactive)
COc1ccccc1N1CCN(C(CNS(=O)(=O)c2cc(F)ccc2F)c2cccnc2)CC1 (stereo not drawn),557,7.2% (inactive),-5.9% (inactive),96.7,-5% (inactive),108,-0.359 (inactive),-5.8e-05 (inactive),0.00529 (inactive),9.38% (inactive),22.5% (inactive)
COc1ccc2c(c1)CCc1cc(C(=O)N3CCN(c4ccc(N5CCOCC5)nn4)CC3)sc1-2,583,5.5% (inactive),-28.1% (inactive),127,-61.7% (inactive),114,-0.499 (inactive),-1.1e-05 (inactive),0.00712 (inactive),2.81% (inactive),-42.5% (inactive)
COc1cc(NC(=O)c2nccnc2C(=O)O)cc(OC)c1,856,1.2% (inactive),-12.8% (inactive),81.8,-30.5% (inactive),117,-0.554 (inactive),-2e-05 (inactive),0.00607 (inactive),-3.73% (inactive),6.75% (inactive)
CCOc1ccccc1Nc1nnc(SCC(=O)N2CCCC2)s1,655,1% (inactive),12.1% (inactive),106,-65.3% (inactive),100,-0.609 (inactive),1.4e-05 (inactive),0.00607 (inactive),4.86% (inactive),12.3% (inactive)
O=C(CCn1c(=O)c2ccccc2n(CC(=O)NCCC2=CCCCC2)c1=O)NCc1ccco1,596,-10.9% (inactive),25.7% (inactive),102,-9.8% (inactive),82,-0.558 (inactive),-3e-05 (inactive),0.00599 (inactive),-4.87% (inactive),10.3% (inactive)
Cc1ccc(N2C(N)=NC(N)=NC23CCCC3)c(C)c1,656,-5.9% (inactive),-11.1% (inactive),106,-26% (inactive),122,-0.635 (inactive),-5.6e-06 (inactive),0.0067 (inactive),10% (inactive),18.1% (inactive)
c1ccc(-c2nc3nonc3c3nc4ccccc4n23)cc1,333,-12.4% (inactive),1.1% (inactive),95.8,-40.9% (inactive),94.2,-0.244 (inactive),-2.9e-05 (inactive),0.00529 (inactive),9.01% (inactive),-7.48% (inactive)
Cc1cc(C(=O)Nc2c(F)cc(F)cc2Br)no1,338,-3.2% (inactive),25.8% (inactive),94.4,-143% (inactive),103,-0.58 (inactive),1.4e-05 (inactive),0.0051 (inactive),3.46% (inactive),-12% (inactive)
O=c1cc(CSc2nnnn2-c2ccccc2)nc2scc(-c3ccccc3)n12,444,8.1% (inactive),-10.9% (inactive),114,-101% (inactive),139,-0.415 (inactive),-1.1e-05 (inactive),0.004 (inactive),1.29% (inactive),12% (inactive)
CCn1cc(C(=O)NCc2ccccc2OC)c(=O)c2cc(S(=O)(=O)N(C)C)ccc21,665,-5.5% (inactive),7.5% (inactive),74.5,-39.5% (inactive),113,-0.425 (inactive),-4e-05 (inactive),0.00524 (inactive),13.2% (inactive),23.7% (inactive)
O=C(CNCCC1=CCCCC1)Nc1ccccc1N1CCCCC1,531,-56.1% (inactive),-10.4% (inactive),107,-65.7% (inactive),109,-0.581 (inactive),-2.4e-05 (inactive),0.00492 (inactive),7.21% (inactive),18.4% (inactive)
COc1cccc(OCCn2ccnc2)c1,305,-6.6% (inactive),9.6% (inactive),82.1,-24.7% (inactive),120,-0.422 (inactive),2e-05 (inactive),0.00692 (inactive),-8.26% (inactive),-3.22% (inactive)
O=C(Nc1ccc2c(c1)C(=O)N(C1CCCCC1)C2=O)C1CCCO1 (stereo not drawn),269,-11.7% (inactive),9% (inactive),71.5,47.7% (inactive),43.2,-0.0454 (active),6.1e-06 (inactive),0.00452 (inactive),-7.34% (inactive),-20.5% (inactive)
COc1ccc2cc(CN(Cc3ccco3)C(c3nnnn3C3CCCCC3)C(C)C)c(=O)[nH]c2c1 (stereo not drawn),325,1.6% (inactive),2.5% (inactive),119,-147% (inactive),125,-0.451 (inactive),5.5e-07 (inactive),0.00859 (inactive),11.1% (inactive),-3.61% (inactive)
CC(C)OC(=O)CSc1nnc(-c2ccco2)n1N,618,0% (inactive),7.4% (inactive),93.2,-1% (inactive),97.5,-0.422 (inactive),-2.8e-05 (inactive),0.00405 (inactive),0.828% (inactive),17% (inactive)
COc1ccc2[nH]c(=O)c(CN(Cc3cccs3)Cc3nnnn3C(C)(C)C)cc2c1,713,29.2% (inactive),1.1% (inactive),111,12.5% (inactive),88.8,-0.417 (inactive),-3.6e-05 (inactive),0.00579 (inactive),10% (inactive),7.17% (inactive)
O=c1cc(C(F)F)oc2c1ccc1ccccc12,398,-4% (inactive),14.2% (inactive),94,-244% (inactive),99.4,-0.349 (inactive),-1.6e-05 (inactive),0.00247 (inactive),9.69% (inactive),19.9% (inactive)
COC(=O)Cn1c(CN2CCOCC2)nc2c1c(=O)n(C)c(=O)n2C,666,-18.4% (inactive),6.2% (inactive),95.4,-0.7% (inactive),114,-0.418 (inactive),-5.7e-05 (inactive),0.00632 (inactive),6.17% (inactive),32.9% (inactive)
CN1C(=O)C(O)(CC(=O)c2ccc(F)cc2)c2cc(Br)ccc21 (stereo not drawn),580,6% (inactive),22.6% (inactive),69.5,16.6% (inactive),97.6,-0.436 (inactive),-7.2e-05 (inactive),0.0055 (inactive),22.4% (inactive),41.2% (inactive)
O=S(=O)(c1ccc(F)cc1)N1CCC(N2CCCC2)CC1,621,12.4% (inactive),5.9% (inactive),107,12.6% (inactive),107,-0.537 (inactive),-4.2e-05 (inactive),0.00636 (inactive),6.84% (inactive),45.9% (inactive)
CCOC(=O)CCNC(=O)Nc1ccc2nc(C)n(Cc3ccccc3Cl)c(=O)c2c1,623,1.4% (inactive),-9.2% (inactive),89.5,-33.8% (inactive),104,-0.366 (inactive),1.6e-05 (inactive),0.00472 (inactive),1.46% (inactive),-9.46% (inactive)
COC(=O)C1=C(C)Nc2ncnn2C1c1ccc(C)o1 (stereo not drawn),620,4.7% (inactive),-58.3% (inactive),95.5,9.8% (inactive),108,-0.581 (inactive),-8.1e-06 (inactive),0.0055 (inactive),-15.9% (inactive),-6.27% (inactive)
COC(=O)c1ccccc1S(=O)(=O)N(CCCO)Cc1cc2c(C)ccc(C)c2[nH]c1=O,688,-5.1% (inactive),-9% (inactive),108,-55.4% (inactive),120,-0.501 (inactive),6.1e-06 (inactive),0.00564 (inactive),2.69% (inactive),27.6% (inactive)
O=C(c1cccc(C(=O)N2CCN(c3ccc(F)cc3)CC2)c1)N1CCN(c2ccc(F)cc2)CC1,692,1.5% (inactive),-21.7% (inactive),68.1,-6.5% (inactive),92.8,-0.438 (inactive),-9.2e-05 (inactive),0.006 (inactive),-6.05% (inactive),-5.26% (inactive)
CC(C)(C#N)Nn1cnnc1,609,5.3% (inactive),13.2% (inactive),109,-1.2% (inactive),110,-0.237 (inactive),-1.3e-05 (inactive),0.00429 (inactive),11.7% (inactive),21.2% (inactive)
CCC(=O)N1CCN(CCN=CC2=C(O)CC(C)(C)CC2=O)CC1,476,4% (inactive),1.1% (inactive),105,5.8% (inactive),111,-0.518 (inactive),-2.4e-05 (inactive),0.00473 (inactive),8.29% (inactive),11.4% (inactive)
O=c1[nH]c2cc3c(cc2cc1C(c1nnnn1Cc1ccccc1)N1CCCc2ccccc21)OCO3 (stereo not drawn),552,-7.7% (inactive),16.5% (inactive),100,20.7% (inactive),108,-0.621 (inactive),1.7e-05 (inactive),0.0031 (inactive),10.6% (inactive),15.5% (inactive)

# — PubChem BioAssay
